Measured values: PubChem BioAssay AID372 (MTDP, 2006)
The whole screen tested about 100,000 compounds, of which about 770 (0.77%) were called active. This is one part of a sample in which actives are shown more often than they occur. No stated cut-off is given here; in the data, active means inhibition above about 50%; inactive means the rest.

Target: Gag-Pol polyprotein (Human immunodeficiency virus type 1 group M subtype B (isolate HXB2)) (UniProt P04585)
Assay: RNase H inhibition, HIV 1 Gag Pol polyprotein, FRET biochemical assay, screening (AID 372)
Conditions: HIV-1 RT RNase H, FRET RNA/DNA substrate fluorescence; at 10 µM; active compounds read high

| Compound | inhibition |
| --- | --- |
| CC(C)=NNC(=O)Sc1cc(O)c(Cl)cc1O | 66% (active) |
| Cc1ccc(C(=O)Nc2ccc(-c3nc4cc5ccccc5cc4[nH]3)cc2)cc1[N+](=O)[O-] | 80% (active) |
| Cc1nonc1-c1cn2cc(Cl)ccc2n1 | 8% (inactive) |
| N#C/C(=C/Nc1cccc(Cl)c1Cl)c1nc(-c2ccc3c(c2)OCO3)cs1 | 58% (active) |
| Cc1cccc(N2C(=O)C(Cl)=C(Cl)C2=O)c1C | 4% (inactive) |
| COc1ccc(OCC(=O)Nc2cccc(-c3nc4ccccc4s3)c2)cc1 | 7% (inactive) |
| CCCCSc1nnc(-c2ccc(Cl)cc2Cl)o1 | 3% (inactive) |
| CC(=O)NCCc1c(C)n(Cc2ccccc2)c2ccccc12 | 2% (inactive) |
| COc1cc(/C=N/n2cnnc2)ccc1OCCSc1ccc(C)cc1 | 15% (inactive) |
| COc1ccc(C2C(C#N)=C(N)OC3=C2C(=O)CC(c2ccccc2)C3)cc1C (configuration not stated) | 9% (inactive) |
| Cc1ccc(-n2nc3cc(C)c(NC(=O)c4ccccc4Br)cc3n2)cc1 | 4% (inactive) |
| Cc1cc(Cl)ccc1NC(=O)CN(c1cccc(Br)c1)S(C)(=O)=O | 12% (inactive) |
| O=C(NCCc1ccccc1)/C(=C/c1ccco1)c1ccccc1 | 2% (inactive) |
| Cc1cccc(-n2c(C)cc(/C=C3/SC(=S)NC3=O)c2C)c1 | 56% (active) |
| O=C(Nc1ccc(F)cc1F)c1sc2ccccc2c1Cl | 16% (inactive) |
| S=C(NCCc1ccccn1)Nc1ccc(Cl)cc1Cl | 50% (active) |

| Compound | inhibition |
| --- | --- |
| Cc1cccc(N2C(=O)NC(=O)/C(=C/c3cccn3-c3ccc([N+](=O)[O-])cc3)C2=O)c1 | 54% (active) |
| O=C1NC(=O)/C(=C\c2ccc(Cl)cc2Cl)S1 | 16% (inactive) |
| O=C(N/N=C/c1cccc(Cl)c1Cl)c1ccc(Cl)c(Cl)c1 | 5% (inactive) |
| COc1ccc(OC)c(N(CC(=O)NCC(C)C)S(C)(=O)=O)c1 | 0% (inactive) |
| CC(=O)/C(=C(/C)O)c1ncc(-c2ccccc2)s1 | 12% (inactive) |
| Nc1c(Cl)cc(Br)c2c1C(=O)c1ccccc1C2=O | 6% (inactive) |
| Cc1ccc2nc(-c3ccc(NC(=S)NC(=O)c4ccc(F)cc4)cc3)oc2c1 | 45% (inactive) |
| CN(C)c1ccc(/C=C2\C(=O)N(c3nc(-c4ccc(Cl)cc4)cs3)N=C2c2ccccc2)cc1 | 37% (inactive) |
| C(=NN1CCN(c2ccccn2)CC1)c1cccc(OCc2ccccc2)c1 | 0% (inactive) |
| O=C(Nc1ccc([N+](=O)[O-])cc1)c1ccc(-c2ccc(Cl)c(Cl)c2)o1 | 50% (active) |
| O=C(/C=C/c1ccc(-c2cc(Cl)ccc2Cl)o1)c1ccc(F)cc1 | 52% (active) |
| O=C(Nc1ccc(-c2cnc(-c3ccc(NC(=O)c4ccccc4)cc3)nc2)cc1)c1ccccc1 | 0% (inactive) |
| O=C(/C=C/c1cccs1)Nc1ncc(Cc2ccccc2Cl)s1 | 4% (inactive) |
| COC(=O)c1ccccc1NC(=O)c1cccc(C)c1 | 4% (inactive) |
| Fc1ccccc1COc1cccc(/C=N/Nc2ccccc2)c1 | 11% (inactive) |
| O=C(c1cc(Cl)ccc1Cl)N1CCN(c2ccccc2)CC1 | 5% (inactive) |
